Measurements as given in PubChem BioAssay (NCI).
This is part of a sample that, as a whole, favours compounds with a hit. Of some 83,000 tested, about 20% had one in any assay.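 A percent growth of 40 corresponds to 60% growth inhibition; 0 means no net growth; -100 means all cells died. Active threshold: below 10.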 Active and inactive are the calls of the source.

Columns and labels:
Assay in all cases: NCI-60 one-dose screen, 48 h (100 = growth as untreated, 0 = no growth, -100 = all killed)
Conditions in all cases: 10 µM unless noted
[1] = system: SK-MEL-2 melanoma
[2] = system: SN12C renal
[3] = system: UO-31 renal
[4] = system: TK-10 renal
[5] = system: ACHN renal
[6] = system: CAKI-1 renal
[7] = system: A498 renal
[8] = system: CCRF-CEM leukemia
[9] = system: SR leukemia
[10] = system: RPMI-8226 leukemia
[11] = system: OVCAR-8 ovarian
[12] = system: OVCAR-5 ovarian
[13] = system: OVCAR-4 ovarian
[14] = system: SK-OV-3 ovarian
[15] = system: IGROV1 ovarian
[16] = system: OVCAR-3 ovarian
[17] = system: HS 578T breast
[18] = system: NCI/ADR-RES ovarian
[19] = system: MOLT-4 leukemia
[20] = system: EKVX NSCLC

Measured: growth

Cc1csc(NC(c2ccc(Br)cc2)c2c(C)nc3ccccn23)n1 (stereo not given)
inactive: [1] 86.2% | [2] 94.8% | [3] 55.9% | [4] 116% | [5] 97.5% | [6] 80.8% | [7] 67.3% | [8] 89.1% | [9] 96.6% | [10] 74.7% | [11] 88.6% | [12] 88.2% | [13] 81.5% | [14] 85.3% | [15] 86.5% | [16] 96.7% | [17] 84.6% | [18] 95.4%

Cc1ccc(Nc2nnc(-c3ccc(Cl)cc3)o2)c(C)c1
inactive: [1] 67.9% | [2] 97.7% | [3] 82.6% | [4] 102% | [5] 95.7% | [6] 89.6% | [7] 81.6% | [8] 83.3% | [9] 53% | [10] 89.6% | [11] 95% | [12] 99% | [13] 82.1% | [15] 87.2% | [16] 82.4% | [17] 87.9% | [18] 45.6%

CCOC(=O)c1ccc2c(c1)nc(-c1ccc(OCc3ccccc3)c(OC)c1)n2-c1cc(C(C)(C)C)[nH]n1
inactive: [1] 92.9% | [2] 85.8% | [3] 67.5% | [4] 90.5% | [5] 72.1% | [6] 76.5% | [7] 72.3% | [19] 43.4% | [9] 68.9% | [10] 68.8% | [11] 99.7% | [12] 88.9% | [13] 76.4% | [14] 91.2% | [15] 83% | [16] 81.8% | [17] 82.2% | [18] 89.1%

O=C(Nc1cccc(-n2cc(-c3ccncc3)c(-c3ccc(Cl)c(O)c3)n2)c1)Nc1ccc(Cl)c(C(F)(F)F)c1
inactive: [6] 17.3% | [12] 23.3% | [15] 10.4%
active: [1] -60.4% | [2] 7.46% | [3] -6.09% | [4] -1.62% | [5] 6.62% | [8] -13.8% | [19] -22.1% | [10] -10.5% | [11] -41.8% | [13] -3.42% | [14] 7.47% | [16] -43% | [17] -7.39% | [18] -16.9%

COc1cc(/C=C/c2cc(/C=C/c3ccc(O)c(OC)c3)n(C(N)=O)n2)ccc1O
active: [1] -52.7% | [2] -5.22% | [3] -22.1% | [4] 4.79% | [5] -11.2% | [7] -24.4% | [8] -22.9% | [19] -33% | [9] -3.77% | [10] -44% | [11] -6.69% | [12] -30.7% | [13] -6.24% | [15] 1.18% | [16] -72.7% | [17] -11.3% | [18] 7.68%

N#Cc1c(-c2ccccc2)nc(SCC(=O)N2CCN(c3ccccc3)CC2)[nH]c1=O
inactive: [1] 113% | [2] 110% | [3] 87.6% | [4] 145% | [5] 101% | [6] 97.7% | [7] 116% | [9] 90.6% | [10] 95.7% | [11] 97.9% | [12] 98.5% | [13] 115% | [14] 101% | [15] 112% | [16] 111% | [17] 106% | [18] 101%

Fc1ccc(CNCCNc2ncnc3c2cnn3-c2ccccc2)cc1
inactive: [1] 113% | [2] 89.2% | [3] 62.1% | [4] 102% | [5] 100% | [7] 77.1% | [8] 86.9% | [19] 89.1% | [10] 84.6% | [11] 88% | [12] 98.6% | [13] 97.4% | [14] 94.6% | [15] 94.2% | [16] 109% | [17] 92.1% | [18] 95.8%

O=C(Nc1cccc(-n2cc(-c3ccncc3)c(-c3ccc(Cl)c(O)c3)n2)c1)Nc1cc(C(F)(F)F)cc(C(F)(F)F)c1
active: [1] -73.7% | [2] -36.1% | [3] -34.4% | [4] -24.6% | [5] 8.48% | [6] 8.94% | [7] -18.6% | [8] -16% | [19] -18.5% | [10] -10.9% | [11] -12.2% | [12] -32.9% | [13] 0.865% | [14] -24.3% | [15] 4.8% | [16] -67.5% | [17] -26% | [18] 4.72%

Nc1cc2c([nH]c[n+]2CC#CCCl)c(SCC#CCCl)n1
inactive: [17] 47.3%
active: [1] -30% | [2] -10.9% | [3] -76.8% | [4] -4.18% | [5] -34.7% | [6] 6.37% | [7] -52.1% | [8] 8.89% | [19] -1.5% | [10] -2.17% | [11] 0.0129% | [12] -76.9% | [14] -21.7% | [15] -57% | [16] -21.1% | [18] -24.2%

O=C(Nc1cccc(-n2cc(-c3ccncc3)c(-c3ccc(Cl)c(O)c3)n2)c1)Nc1cccc(C(F)(F)F)c1
active: [1] -25.7% | [10] 1.63%
inactive: [2] 14.6% | [3] 24.8% | [4] 21.9% | [5] 11.2% | [7] 17.7% | [8] 10.6% | [19] 12.5% | [11] 10.6% | [12] 62.4% | [13] 41.5% | [14] 21.2% | [15] 28.6% | [17] 29.4% | [18] 24.9%

O=S(=O)(NCCNc1nccc(-c2c(-c3cccc(O)c3)nc3sccn23)n1)c1ccc(F)cc1
inactive: [1] 41.7% | [2] 63.9% | [3] 83.4% | [4] 108% | [5] 60.2% | [6] 82.7% | [8] 41.7% | [19] 44.5% | [10] 76.2% | [11] 67.6% | [12] 107% | [13] 103% | [14] 85.9% | [15] 63.7% | [16] 86.8% | [17] 83% | [18] 97.9%

COc1ccc(OC)c(C2OC(c3ccc4ccccc4c3O)=NN2C(C)=O)c1 (stereo not given)
inactive: [1] 60.7% | [2] 80.6% | [3] 63.4% | [4] 80.7% | [5] 69.5% | [6] 87.6% | [7] 37.4% | [19] 61.8% | [10] 66.6% | [11] 81% | [12] 102% | [13] 75.5% | [14] 58% | [15] 75.8% | [16] 52.4% | [17] 71.7% | [18] 59.2%

C=C1C(=O)O[C@H]2[C@H]1CC/C(COC(=O)NCc1ccccc1OC)=C\CC[C@@]1(C)O[C@@H]21
active: [5] 6.65% | [8] 6.8% | [16] -1.44%
inactive: [1] 60.6% | [2] 23.4% | [3] 22% | [4] 20.6% | [6] 13.7% | [7] 67.1% | [10] 25.7% | [11] 10.5% | [12] 73% | [13] 41.7% | [14] 85.8% | [17] 40.1% | [18] 86%

COc1ccc(-c2c(N)n[nH]c2-c2cc(OC)c3c(c2)OCCO3)cc1
active: [9] -6.97%
inactive: [1] 64.8% | [2] 88.7% | [3] 92% | [4] 71.3% | [6] 70.3% | [8] 73.7% | [19] 61.3% | [10] 74.7% | [11] 83.5% | [13] 101% | [14] 90.2% | [15] 85.9% | [16] 76.2% | [17] 86.2% | [18] 63.8%

COc1cc(-c2nn(-c3cccc(NC(=O)c4ccccc4)c3)cc2-c2ccncc2)ccc1Cl
inactive: [2] 28.8% | [3] 29.8% | [4] 31% | [5] 32.3% | [11] 19.6% | [12] 66.4% | [13] 46.5% | [14] 42.1% | [15] 47.4%
active: [1] -42.5% | [7] -23.2% | [8] 2.06% | [19] 0.658% | [10] 9.39% | [16] 0.0228% | [17] -1.34% | [18] 0.342%

O=[N+]([O-])c1ccc(/C=C/C2(CCl)OCCO2)cc1
active: [9] 1.55%
inactive: [1] 91.7% | [2] 102% | [3] 95.3% | [4] 103% | [5] 116% | [7] 113% | [8] 62.4% | [19] 45.8% | [10] 68.5% | [11] 82.4% | [12] 111% | [13] 102% | [14] 103% | [16] 112% | [17] 109% | [18] 98.8%

Cc1cc(C)n(-c2nnc3n2N=C(c2ccc(-c4ccccc4)cc2)CS3)n1
active: [1] -12.1%
inactive: [2] 53.4% | [3] 46.6% | [4] 50.6% | [5] 54.8% | [6] 52.8% | [7] 20.4% | [8] 28.1% | [10] 37.2% | [11] 52.5% | [12] 83.8% | [13] 74.7% | [14] 56.8% | [15] 69.6% | [16] 15.6% | [17] 49.2% | [18] 35%

O=C(Nc1ccc2c(c1)OCO2)C(=O)c1c[nH]c2cc(F)ccc12
inactive: [20] 72.4% | [2] 79.5% | [3] 71.2% | [4] 72.7% | [5] 44.9% | [6] 32.7% | [19] 63.1% | [10] 64% | [11] 59% | [12] 77.6% | [13] 50.7% | [14] 59.7% | [15] 59.6% | [16] 50.5% | [17] 50.1% | [18] 47.6%
